# Data as given in PubChem BioAssay (NCATS).
# Records with an inconclusive call do not appear. Entries that show only a call come without a potency. Calls of active or inactive are those of the source. Unless noted, the call rests on the fitted dose curve; in most records, active means well fitted curve in the direction sought with a large enough effect; inconclusive means small, poorly fitted or top-dose-only effect, or another doubt; inactive means no such curve, though single readings can be large; an effect the other way counts as inactive or inconclusive.
# Assays:
# [1] = Natriuretic polypeptide receptor (hNpr1) antagonism - Pilot counterscreen GloSensor control cell line (AID 1347045; calls by dose curve; further: potency means the concentration at half of the fitted maximal effect)
# Summary of the method: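 This counterscreen uses HEK293 cells expressing the GIP/pGS-40F cGMP biosensor. Compound-treated cells are challenged with 50 uM sodium nitroprusside, and the luciferase signal is compared before and after stimulation.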
# [2] = target: Atrial natriuretic peptide receptor 1 (Homo sapiens) (UniProt P16066); assay: Natriuretic polypeptide receptor (hNpr1) antagonism - Pilot screen (AID 1347049; calls by dose curve;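 further: agonist-evoked cGMP luminescence read 20 min after hNppA addition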; further: potency means the concentration at half of the fitted maximal effect)
# Atrial natriuretic peptide receptor 1 (Homo sapiens), sequence (P16066 whole entry, looked up): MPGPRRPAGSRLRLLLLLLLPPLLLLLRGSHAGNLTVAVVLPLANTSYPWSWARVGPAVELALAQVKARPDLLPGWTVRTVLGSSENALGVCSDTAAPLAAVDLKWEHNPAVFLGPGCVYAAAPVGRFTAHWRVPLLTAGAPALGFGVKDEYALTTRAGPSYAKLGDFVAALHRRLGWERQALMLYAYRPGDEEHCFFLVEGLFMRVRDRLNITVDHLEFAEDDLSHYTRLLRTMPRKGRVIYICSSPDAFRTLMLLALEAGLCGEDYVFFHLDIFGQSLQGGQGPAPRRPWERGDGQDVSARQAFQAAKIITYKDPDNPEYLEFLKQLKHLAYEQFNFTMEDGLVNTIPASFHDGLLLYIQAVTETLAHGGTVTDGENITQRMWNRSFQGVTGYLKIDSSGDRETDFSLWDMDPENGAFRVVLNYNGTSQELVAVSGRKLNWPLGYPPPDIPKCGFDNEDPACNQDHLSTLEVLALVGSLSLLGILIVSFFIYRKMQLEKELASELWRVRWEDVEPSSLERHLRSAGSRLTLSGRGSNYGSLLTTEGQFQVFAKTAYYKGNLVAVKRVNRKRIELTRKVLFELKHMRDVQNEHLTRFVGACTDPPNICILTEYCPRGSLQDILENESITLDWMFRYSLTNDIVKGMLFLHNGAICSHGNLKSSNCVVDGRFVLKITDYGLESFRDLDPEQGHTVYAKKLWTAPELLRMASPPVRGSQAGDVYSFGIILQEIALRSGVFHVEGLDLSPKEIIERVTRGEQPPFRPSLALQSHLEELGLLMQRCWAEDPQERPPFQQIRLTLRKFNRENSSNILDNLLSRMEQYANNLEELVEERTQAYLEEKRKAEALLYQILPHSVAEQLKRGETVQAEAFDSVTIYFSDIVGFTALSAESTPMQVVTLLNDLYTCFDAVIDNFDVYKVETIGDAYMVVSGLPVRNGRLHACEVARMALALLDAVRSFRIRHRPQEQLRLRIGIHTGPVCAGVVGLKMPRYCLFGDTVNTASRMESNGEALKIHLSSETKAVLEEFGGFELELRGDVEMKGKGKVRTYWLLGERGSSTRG
# Summary of the method: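 HEK293 cells expressing hNpr1 and GloSensor cGMP luciferase, 1500/well, loaded with 2% GloSensor reagent 2 h, compound 30 min at room temperature; luminescence read before and 20 min after 0.1 nM hNppA stimulation.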
# [3] = target: Atrial natriuretic peptide receptor 2 (Homo sapiens) (UniProt P20594); assay: Natriuretic polypeptide receptor (hNpr2) antagonism - Pilot subtype selectivity assay (AID 1347050; calls by dose curve; further: potency means the concentration at half of the fitted maximal effect)
# Atrial natriuretic peptide receptor 2 (Homo sapiens), sequence (P20594 whole entry, looked up): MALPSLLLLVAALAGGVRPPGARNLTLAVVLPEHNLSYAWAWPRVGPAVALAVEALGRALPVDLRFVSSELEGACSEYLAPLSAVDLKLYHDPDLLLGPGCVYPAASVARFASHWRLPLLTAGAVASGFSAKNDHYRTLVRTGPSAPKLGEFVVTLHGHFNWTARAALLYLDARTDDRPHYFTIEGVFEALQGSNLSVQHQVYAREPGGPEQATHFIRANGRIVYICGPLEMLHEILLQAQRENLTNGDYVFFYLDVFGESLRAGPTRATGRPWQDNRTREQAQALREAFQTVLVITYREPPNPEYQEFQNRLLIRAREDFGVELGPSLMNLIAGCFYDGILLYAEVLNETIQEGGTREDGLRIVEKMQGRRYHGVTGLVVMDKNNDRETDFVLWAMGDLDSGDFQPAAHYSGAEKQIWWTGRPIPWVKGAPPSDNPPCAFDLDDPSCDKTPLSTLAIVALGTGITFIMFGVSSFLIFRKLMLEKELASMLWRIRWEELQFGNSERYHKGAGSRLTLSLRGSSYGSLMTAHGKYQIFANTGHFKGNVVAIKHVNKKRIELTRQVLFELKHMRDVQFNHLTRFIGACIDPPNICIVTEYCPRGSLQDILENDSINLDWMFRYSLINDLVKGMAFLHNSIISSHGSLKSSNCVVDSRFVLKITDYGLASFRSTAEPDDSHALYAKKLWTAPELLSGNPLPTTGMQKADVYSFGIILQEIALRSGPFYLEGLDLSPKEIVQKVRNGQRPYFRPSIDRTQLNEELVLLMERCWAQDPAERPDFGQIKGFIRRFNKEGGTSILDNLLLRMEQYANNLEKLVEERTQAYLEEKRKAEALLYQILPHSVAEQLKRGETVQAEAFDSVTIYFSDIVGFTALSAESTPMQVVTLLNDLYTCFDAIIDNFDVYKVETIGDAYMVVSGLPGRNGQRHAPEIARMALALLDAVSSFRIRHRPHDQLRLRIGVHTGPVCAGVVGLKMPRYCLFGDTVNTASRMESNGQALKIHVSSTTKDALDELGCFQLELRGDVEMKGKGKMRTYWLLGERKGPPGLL
# Summary of the method: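 HEK293 cells expressing hNpr2 and a GloSensor cGMP luciferase sensor, 1500/well, preloaded 2 h with 2% GloSensor reagent, compound 30 min, then 1 nM hNppC for 20 min. Antagonism from luminescence after versus baseline pre-read; LOPAC in 1:5 titrations.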
# [4] = NS1 protein of Zika virus - qHTS assay to identify small molecule inhibitors in human HEK 293 cells (AID 1347053); further: series mostly up to about 46 µM; nearly all actives have a fitted effect of over 55% in size
# Summary of the method: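 HEK 293 cells, seeded 20 h at 37 C, were pretreated with compound 1 h, then infected with ZIKV MR766 (MOI = 0.5) for 24 h. NS1 was read by TR-FRET with two anti-NS1 antibodies, normalized to uninfected and infected wells.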
# [5] = target: T1, Tyrosine-protein phosphatase non-receptor type substrate 1 (Homo sapiens) + Leukocyte surface antigen CD47 (Homo sapiens) (UniProt P78324+Q08722); assay: CD47-SIRPalpha protein protein interaction - LANCE assay qHTS validation (AID 1347057; active means well fitted curve in the direction sought with a large enough effect in the signal ratio, with a control signal flat, not every such curve was filed as active; the % refers to the signal ratio; further: series mostly up to about 38 µM)
# T1 sequence (P78324 whole entry, looked up): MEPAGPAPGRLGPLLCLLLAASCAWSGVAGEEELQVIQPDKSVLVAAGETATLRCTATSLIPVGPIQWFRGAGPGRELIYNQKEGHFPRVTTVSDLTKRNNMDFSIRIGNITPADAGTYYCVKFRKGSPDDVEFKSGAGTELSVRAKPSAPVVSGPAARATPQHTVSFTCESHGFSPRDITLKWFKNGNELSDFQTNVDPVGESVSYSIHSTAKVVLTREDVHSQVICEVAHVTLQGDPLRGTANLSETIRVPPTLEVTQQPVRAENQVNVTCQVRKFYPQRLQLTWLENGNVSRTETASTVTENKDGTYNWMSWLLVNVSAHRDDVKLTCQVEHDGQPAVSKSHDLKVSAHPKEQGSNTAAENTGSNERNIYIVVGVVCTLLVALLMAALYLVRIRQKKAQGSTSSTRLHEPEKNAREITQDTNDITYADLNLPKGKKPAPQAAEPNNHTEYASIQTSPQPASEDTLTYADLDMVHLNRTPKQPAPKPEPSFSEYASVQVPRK
# T1 sequence (Q08722 whole entry, looked up): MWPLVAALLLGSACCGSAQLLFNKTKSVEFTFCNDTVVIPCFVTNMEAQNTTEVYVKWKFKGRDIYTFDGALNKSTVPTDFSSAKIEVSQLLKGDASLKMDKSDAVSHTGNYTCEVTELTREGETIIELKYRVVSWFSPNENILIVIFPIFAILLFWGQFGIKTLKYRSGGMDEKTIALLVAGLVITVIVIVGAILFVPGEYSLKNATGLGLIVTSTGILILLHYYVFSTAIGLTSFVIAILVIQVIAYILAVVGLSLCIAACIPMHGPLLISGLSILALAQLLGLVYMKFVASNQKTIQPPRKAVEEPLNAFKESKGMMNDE
# Summary of the method: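 First, His-tagged CD47 and Eu-labelled anti-His antibody met the compound for 30 min; next, site-specifically biotinylated SIRPalpha was added for 30 min; finally streptavidin-APC was added before reading the TR-FRET ratio.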
# [6] = target: T1, Tyrosine-protein phosphatase non-receptor type substrate 1 (Homo sapiens) + Leukocyte surface antigen CD47 (Homo sapiens); assay: CD47-SIRPalpha protein protein interaction - HTRF assay qHTS validation (AID 1347058; active means well fitted curve in the direction sought with a large enough effect in the signal ratio, not every such curve was filed as active; the % refers to the signal ratio;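 further: recombinant soluble extracellular CD47 with His tag and biotinylated SIRPalpha domains; series mostly up to about 38 µM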)
# Summary of the method: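 TR-FRET read (Ch1/Ch2 ratio) of soluble extracellular CD47 and Avi-biotinylated SIRPalpha domains in PBS pH 7.4 with 0.05% IGEPAL; 7-point compound titration. Sequential 30 min room-temperature steps; non-biotinylated SIRPalpha as control inhibitor.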
# [7] = target: T1, Tyrosine-protein phosphatase non-receptor type substrate 1 (Homo sapiens) + Leukocyte surface antigen CD47 (Homo sapiens); assay: CD47-SIRPalpha protein protein interaction - Alpha assay qHTS validation (AID 1347059);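 further: bead proximity luminescence from CD47 binding SIRPalpha after compound preincubation with SIRPalpha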
# Summary of the method: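 Biotinylated Avi-tagged SIRPalpha (25 nM) preincubated 30 min with compound, then His-tagged CD47 (12.5 nM) added 30 min; AlphaScreen with Ni-NTA acceptor and streptavidin donor beads. PBS pH 7.4, 0.05% IGEPAL, room temperature; 7-point titrations.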
# [8] = target: Parathyroid hormone/parathyroid hormone-related peptide receptor (Homo sapiens) (UniProt Q03431); assay: qHTS for PTHR1 Agonists: Optimization Screen against the NCGC LOPAC library (AID 1347079);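 further: GloSensor cAMP luminescence in HEK-293 GP2 cells expressing human PTHR1 with IBMX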
# Parathyroid hormone/parathyroid hormone-related peptide receptor (Homo sapiens), sequence (Q03431 whole entry, looked up): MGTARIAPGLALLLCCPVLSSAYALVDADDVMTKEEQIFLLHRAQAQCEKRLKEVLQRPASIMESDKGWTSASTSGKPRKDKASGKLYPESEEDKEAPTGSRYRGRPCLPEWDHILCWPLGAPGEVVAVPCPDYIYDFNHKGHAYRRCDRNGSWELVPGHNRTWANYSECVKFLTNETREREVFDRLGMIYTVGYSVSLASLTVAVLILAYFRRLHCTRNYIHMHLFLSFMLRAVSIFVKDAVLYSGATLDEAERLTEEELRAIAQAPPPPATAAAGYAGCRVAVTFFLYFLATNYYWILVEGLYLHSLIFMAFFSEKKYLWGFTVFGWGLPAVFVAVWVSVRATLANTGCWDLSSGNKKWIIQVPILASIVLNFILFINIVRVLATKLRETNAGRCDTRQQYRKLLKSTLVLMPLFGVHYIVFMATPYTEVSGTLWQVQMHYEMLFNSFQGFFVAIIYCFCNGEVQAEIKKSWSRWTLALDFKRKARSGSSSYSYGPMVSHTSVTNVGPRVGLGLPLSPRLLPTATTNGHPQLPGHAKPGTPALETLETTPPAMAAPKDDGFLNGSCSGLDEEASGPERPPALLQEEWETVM
# Summary of the method: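 Compounds were tested across a qHTS titration. PTHR1-expressing GP2 cells report cAMP rises via GloSensor luminescence after 1 hr compound exposure at 37C with IBMX present.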
# [9] = qHTS of pediatric cancer cell lines to identify multiple opportunities for drug repurposing: Primary screen for TC32 cells (AID 1347089); further: nearly all actives have a fitted effect of over 60% in size
# Summary of the method: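 In the primary qHTS, MIPE compounds were tested at 11 concentrations (0.78 nM to 46 µM) and NPC compounds at 8 (0.59 nM to 46 µM) on TC32 cells for 48 h. CellTiter-Glo luminescence gave viability.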
# [10] = qHTS of pediatric cancer cell lines to identify multiple opportunities for drug repurposing: Primary screen for DAOY cells (AID 1347090); further: series mostly up to about 46 µM; nearly all actives have a fitted effect of over 55% in size
# Summary of the method: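 Viability measured as metabolically active cells via CellTiter-Glo luminescence following 48 hours of compound exposure, 11-point dilutions in confirmatory testing. 500-1,000 cells/well plated 5 hours before dosing; controls were DMSO and 2.3 µM bortezomib.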
SMILES,Potency [1],Potency [2],Potency [3],Potency [4],Potency [5],outcome [6],Potency [7],Potency [8],Potency [9],Potency [10]
NCCSSCCN,inactive,inactive,inactive,inactive,inactive,inactive,inactive,inactive,,
CC(C)Cc1ccc([C@H](C)C(=O)O)cc1,inactive,inactive,inactive,inactive,inactive,inactive,,inactive,,
CN1C2CCC1CC(OC(=O)C(O)c1ccccc1)C2 (stereo not drawn),inactive,inactive,inactive,inactive,inactive,inactive,inactive,inactive,,
O=[N+]([O-])c1ccc2c(c1)S(=O)(=O)C=C2,9.27 µM (active),10.7 µM (active),5.85 µM (active),,inactive,,,inactive,,
Cc1ccc(S(=O)(=O)/C=C/C#N)cc1,9.27 µM (active),inactive,9.27 µM (active),,inactive,inactive,inactive,inactive,,
Nc1nc(Cl)nc2c1ncn2[C@@H]1O[C@H](COP(=O)(O)OP(=O)(O)OP(=O)(O)O)[C@@H](O)[C@H]1O,inactive,inactive,inactive,inactive,inactive,inactive,inactive,inactive,,
N.N.O=C(O)C1(C(=O)O)CCC1.[Pt],inactive,inactive,inactive,,,,,,,
NC(=S)NCCC[C@H](N)C(=O)O,inactive,inactive,inactive,,,,,,,
CN1CCC[C@H]1c1cccnc1,inactive,inactive,inactive,,,,,inactive,,
CC1OC1P(=O)(O)O (stereo not drawn),inactive,inactive,inactive,inactive,inactive,inactive,,inactive,,
Cn1ncc(S(=O)(=O)Cc2ccccc2)c(Br)c1=O,,inactive,11.7 µM (active),inactive,inactive,,inactive,inactive,,
Oc1cc2c(cc1O)CN(C(=S)NCCc1ccc(Cl)cc1)CCC2,,inactive,inactive,inactive,inactive,inactive,inactive,inactive,,
O=P(O)(O)C(Cl)(Cl)P(=O)(O)O,,inactive,inactive,inactive,inactive,inactive,,inactive,,
Cc1cc(NC2CCCCC2)nc(-n2nc(C)cc2C)n1,,inactive,inactive,inactive,inactive,inactive,,inactive,,
CC(C)NCC(O)COc1cccc2ccccc12 (stereo not drawn),,inactive,inactive,inactive,inactive,inactive,inactive,inactive,,
Nc1ncnc2c1ncn2[C@@H]1O[C@H](COP(=O)(O)CP(=O)(O)OP(=O)(O)O)[C@@H](O)[C@H]1O,,inactive,inactive,inactive,inactive,inactive,,inactive,,
C=CC(N)CCC(=O)O (stereo not drawn),,inactive,inactive,inactive,inactive,inactive,inactive,inactive,,
O=C(Nc1ccccc1)c1cc([N+](=O)[O-])ccc1Cl,,inactive,inactive,inactive,inactive,,inactive,inactive,,
O=c1[nH]c2cc([N+](=O)[O-])c([N+](=O)[O-])cc2[nH]c1=O,,inactive,inactive,inactive,inactive,,inactive,,,
CN(C)c1nc(N)c(C(=O)N=C(N)N)nc1Cl,,inactive,inactive,inactive,inactive,,inactive,,,
Brc1c(Br)c(Br)c2n[nH]nc2c1Br,,inactive,inactive,inactive,inactive,inactive,inactive,inactive,,
CCCCCCCCCCCCCCCC(=O)OC(CC(=O)O)C[N+](C)(C)C (stereo not drawn),,inactive,inactive,inactive,inactive,inactive,,inactive,,
CCCN(CC1CC1)c1nc(C)nc(Nc2c(Cl)cc(Cl)cc2Cl)c1Cl,,inactive,inactive,inactive,inactive,inactive,inactive,inactive,,
NC(=O)C(=O)O,,inactive,inactive,inactive,inactive,inactive,inactive,inactive,,
CC(C)NC[C@H](O)COc1cccc2[nH]ccc12,,inactive,inactive,inactive,inactive,inactive,inactive,inactive,,
Nc1nc(SCc2ccc([N+](=O)[O-])cc2)c2ncn([C@@H]3O[C@H](CO)[C@@H](O)[C@H]3O)c2n1,,inactive,inactive,inactive,inactive,,inactive,inactive,,
CC(N)C(=O)OC(C)(C)Cc1ccc(Cl)cc1 (stereo not drawn),,inactive,inactive,inactive,inactive,inactive,inactive,inactive,inactive,inactive
O=C1NC(=O)/C(=C/c2ccc(-c3ccc(F)cc3O)o2)S1,,inactive,inactive,inactive,inactive,inactive,,inactive,,
N=c1ccn2c(n1)O[C@H]1[C@H](O)[C@@H](CO)O[C@H]12,,inactive,inactive,inactive,inactive,inactive,inactive,inactive,,
OCC1O[C@H](O)C(Cl)C(O)C1O (stereo partly drawn),,inactive,inactive,inactive,inactive,,inactive,,,
